{"source": "the supplement of paper PMC6607015", "note": "Counter-ions that a name gives are not always drawn.", "data": [{"system": "A431", "experiment": "whole-cell filipin (free cholesterol) integrated intensity, Z-score; higher = more cholesterol staining", "conditions": "compound concentration in added solution (µM; 5 µl added to 20 µl cells): 10; 18 h", "how_it_was_run": "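Reported values are Z-scores from AcuityXpress normalisation of per-cell integrated LBPA or filipin staining. HeLa MZ or A431 cells (3,500/well in 20 µl) were seeded onto 5 µl of 10 µM compound solution in duplicate 384-well plates, incubated 18 h, fixed in 4% PFA, stained and imaged at 20×. MetaXpress segmentation measured the intensity over the whole cell or within LBPA endosomes.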", "values": [{"compound": "CN(C)CC/C=C1/c2ccccc2COc2ccc(CC(=O)O)cc21", "note": "[Olopatadine hydrochloride]", "whole-cell filipin (z-score)": 0.305}, {"compound": "CCc1c2c(nc3ccc(OC(=O)N4CCC(N5CCCCC5)CC4)cc13)-c1cc3c(c(=O)n1C2)COC(=O)[C@]3(O)CC", "note": "[Irinotecan Hydrochloride]", "whole-cell filipin (z-score)": 3.24}, {"compound": "CCc1cccc(CC)c1NC(=O)CN(CC(=O)O)CC(=O)O", "note": "[Etifenin]", "whole-cell filipin (z-score)": -0.798}, {"compound": "Nc1nc2n[nH]nc2c(=O)[nH]1", "note": "[Azaguanine-8]", "whole-cell filipin (z-score)": -1.15}, {"compound": "COC(=O)Nc1nc2cc(C(=O)c3ccc(F)cc3)ccc2[nH]1", "note": "[Flubendazol]", "whole-cell filipin (z-score)": -0.303}, {"compound": "CCCC1C(=O)N2C(N(C)C)=Nc3ccc(C)cc3N2C1=O", "note": "(stereo not drawn) [Azapropazone]", "whole-cell filipin (z-score)": 0.0445}, {"compound": "COc1ccc([C@@H]2CC(=O)c3c(O)cc(O[C@@H]4O[C@H](CO[C@@H]5O[C@@H](C)[C@H](O)[C@@H](O)[C@H]5O)[C@@H](O)[C@H](O)[C@H]4O)cc3O2)cc1O", "note": "[Hesperidin]", "whole-cell filipin (z-score)": -0.6}, {"compound": "O=C(CCCCCCC(=O)Nc1ccccc1)NO", "note": "[Vorinostat]", "whole-cell filipin (z-score)": 1.83}, {"compound": "CN1C(C)(C)CCCC1(C)C", "note": "[Pempidine tartrate]", "whole-cell filipin (z-score)": -0.191}, {"compound": "Nc1ccc(S(=O)(=O)NC(=O)c2ccccc2)cc1", "note": "[Sulfabenzamide]", "whole-cell filipin (z-score)": -0.453}, {"compound": "Cc1ccc(C)c(OCCCC(C)(C)C(=O)O)c1", "note": "[Gemfibrozil]", "whole-cell filipin (z-score)": -0.695}, {"compound": "CC(=O)CC(c1ccc([N+](=O)[O-])cc1)c1c(O)c2ccccc2oc1=O", "note": "(stereo not drawn) [Acenocoumarol]", "whole-cell filipin (z-score)": -0.704}, {"compound": "COc1cc([C@@H]2c3cc4c(cc3[C@@H](O[C@@H]3O[C@@H]5CO[C@@H](C)O[C@H]5[C@H](O)[C@H]3O)[C@H]3COC(=O)[C@H]23)OCO4)cc(OC)c1O", "note": "[Etoposide]", "whole-cell filipin (z-score)": 2.27}]}]}
